Drawing on PubChem BioAssay, this text covers inhibition for 40 compounds.

A word on the inhibition: it is the change of the read-out against control, counted positive when it falls.

Unmarked numbers belong to inactive results. The source made the active and inactive calls.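 Rule for the calls: active = inhibition at or above 50% relative to wild type and mutant plate controls; inactive = inhibition below 50%.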

A short description of this test: loss of swimming-algae plug formation – whole organism, Chlamydomonas reinhardtii, WT vs cilia-less mutant, absorbance, 96-well, primary screen (AID 463189).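 Note: 0% = wild type cc124 cells in DMSO and 100% = ciliumless bld1 mutant cells.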 Conditions: Chlamydomonas reinhardtii gravitaxis, OD600 absorbance, 2 days; at 10 µM; stronger effect = higher value.
`OC[C@H]1NC[C@@H](O)[C@@H]1O`: the inhibition was -9.59%.

With `c1ccc(CN2CCC3(CCCc4ccccc43)CC2)cc1`, the inhibition is 89% (active).

Turning to `NC(N)=N/N=C/c1c(Cl)cccc1Cl`, the inhibition was 3.64%.

In the case of `CC1(C)C(=O)N(CCN2CCC(C(=O)c3ccc(F)cc3)CC2)c2ccccc21`, the inhibition is 5.57%.

As for `COc1ccccc1N1CCN(CCCCN2C(=O)c3ccccc3C2=O)CC1`, the inhibition is 1.35%.

Regarding `CC(N)=NCc1cccc(CN)c1`, the inhibition was 7.48%.

Consider `O=C1O/C(=C/Br)CCC1c1cccc2ccccc12` (stereo not given), for which the inhibition was -0.58%.

In the case of `CCCCCCCC/C=C\CCCCCCCC(=O)NCCO`, the inhibition is -7.05%.

As for `N=C(N)c1ccccc1`, the inhibition was 7.5%.

On to `CN(C)CCOC(=O)COc1ccc(Cl)cc1`, for which the inhibition is 5.22%.

Regarding `NC(=O)NO`, the inhibition was -5.8%.

With `Nc1c2c(nc3ccccc13)CCCC2O` (stereo not given), the inhibition was 2%.

With `N#C/C(=C\c1ccc(O)c(O)c1)C(=O)NCCc1ccccc1`, the inhibition is -1.25%.

For `O=S(=O)(c1cccc2c(I)cccc12)N1CCCNCC1`, the inhibition is -1.51%.

Consider `N[C@H]1CONC1=O`, for which the inhibition was 6.36%.

On to `NCCS(=O)O`, for which the inhibition is 4.12%.

Turning to `N[C@@H]1CONC1=O`, the inhibition was 0.59%.

Regarding `Oc1ccc(Cn2cc[nH]c2=S)cc1`, the inhibition was 7.18%.

For the compound `Cc1ccccc1N1CCN(S(=O)(=O)C[C@]23CCC(CC2NC(=O)[C@@H](N)CCS(C)(=O)=O)C3(C)C)CC1` (stereo not given in full), the inhibition was 3.4%.

With `COc1ccc(NC(=O)/C=C/c2ccc(Cl)cc2)cc1`, the inhibition is 6.25%.

`NC(Cc1cccc(-c2ccccc2CP(=O)(O)O)c1)C(=O)O` (stereo not given): the inhibition was -2%.

Turning to `CSC(N)=NCCC[C@H](N)C(=O)O`, the inhibition is 9.75%.

On to `CCCCCCCCCCCCCCCC(=O)OC(CC(=O)O)C[N+](C)(C)C` (stereo not given), for which the inhibition was 2.15%.

As to `C[C@H](Cc1ccc(O)c(O)c1)[C@@H](C)Cc1ccc(O)c(O)c1`, the inhibition is -6.71%.

Consider `O=C(O)Cc1c[nH]c2ccc(O)cc12`, for which the inhibition is -4.32%.

For the compound `Nc1ccc(S(=O)(=O)Nc2ccnn2-c2ccccc2)cc1`, the inhibition is -0.772%.

As for `CCCOc1ccccc1-c1nc2n[nH]nc2c(=O)[nH]1`, the inhibition was -8.54%.

`c1ccc(-c2ccccn2)nc1`: the inhibition is 1.35%.

As for `CNc1cc(NS(=O)(=O)c2ccc(N)cc2)nc(NC)n1`, the inhibition was -3.79%.

In the case of `COc1ccc(NC(=O)c2ccc(-c3ccc(-c4noc(C)n4)cc3C)cc2)cc1N1CCN(C)CC1`, the inhibition is 47.6%.

On to `O=C(O)c1cccnc1C(=O)O`, for which the inhibition was 3.76%.

Consider `O=C(O)CCCC[C@@H]1CCSS1`, for which the inhibition was 4.4%.

Consider `C[N+](C)(C)CCOC(N)=O`, for which the inhibition was 7.07%.

On to `COc1ccccc1N1CCN(CCN(C(=O)c2ccc(F)cc2)c2ccccn2)CC1`, for which the inhibition was 0.605%.

As to `COc1ccc(C(=O)NCc2cccnc2)cc1C(=O)NCc1cccnc1`, the inhibition is 6.89%.

With `Nc1ncnc2c1ncn2C1CCCC1`, the inhibition was -2.12%.

Turning to `CC1CCN(CC[C@H]2CCCN2S(=O)(=O)c2cccc(O)c2)CC1`, the inhibition is -12.1%.

As to `Cc1cc2c(cc1Cl)N(C(=O)Nc1ccnc3ccccc13)CC2`, the inhibition was -0.614%.

In the case of `CN=c1nc(-c2ccccc2)n(-c2ccccc2)s1`, the inhibition was 13%.

`CCn1cc(C(=O)O)c(=O)c2cc(F)c(N3CCNC(C)C3)c(F)c21` (stereo not given): the inhibition was 3.51%.
